# Laboratory results from ChEMBL document CHEMBL3988442, “University of Dundee, Small-Polar-MMV Screening Library” (2021).
# In all, about 66,000 compounds went through this assay and about 960 (1.5%) showed an effect of 50% or more. The full list was thinned out, with strong results kept by preference.
# System: Trypanosoma brucei
# Experiment: Trypanosoma brucei 72 hour study
# Assay type: functional, organism-based
# Set-up: scale not given: in the data most compounds retested in dose-response had high values
smiles,measurement,setting,value
COc1cc(N2CCC3(CCCN(Cc4ccccn4)C3)C2)ncn1.O=C(O)C(F)(F)F (centres undefined),Percent Effect,"30.3 µM, […]",-81.3%
COc1ccc(C)cc1NC(=O)Nc1cnc(N2CCCC2)nc1,Percent Effect,"30 µM, 30.03 µM",-9.808%
Cc1cc(C)c2cc(CNCc3ccccc3)c3nn(C)c(=O)n3c2c1,Percent Effect,"30.3 µM, […]",17.22%
Cc1cc(CNC(=O)c2cc(NC(=O)C(C)C)ccc2Cl)no1,Percent Effect,"30.3 µM, […]",-13.13%
Cc1cc(=O)[nH]c(-n2nc(C3CC3)cc2N)n1,Percent Effect,"30 µM, 30.03 µM",-21.61%
CN1CCCC(c2ccnc(C(=O)NC3CC3)c2)C1 (centres undefined),Percent Effect,"30.3 µM, […]",-4.506%
CC(C)(C)OC(=O)NCCc1csc(N2CCCC2)n1,Percent Effect,"30 µM, 30.03 µM",63.65%
Cc1ccc(CN2CCN(C3CCCC3)CC2CCO)o1 (centres undefined),Percent Effect,"30 µM, 30.03 µM",-4.422%
Cc1cc(NC2CCc3ncnn3C2)n2ncnc2n1 (centres undefined),Percent Effect,"30 µM, 30.03 µM",-36.85%
Cl.c1cncc(CNc2cncc(C3CCCN3)n2)c1 (centres undefined),Percent Effect,"30.3 µM, […]",-3.878%
Cc1ccc(C(=O)N2C[C@H]3CCC[C@@]3(COc3ccccn3)C2)nc1.O=C(O)C(F)(F)F.O=C(O)C(F)(F)F,Percent Effect,"30 µM, 30.03 µM",43.42%
C1CCC(CNC2CCCN(Cc3noc(C4CC4)n3)C2)CC1 (centres undefined),Percent Effect,"30.3 µM, […]",78.83%
CCCN(Cc1cccnc1)C1CC(C)(C)NC(C)(C)C1.O=C(O)CC(O)(CC(=O)O)C(=O)O,Percent Effect,"30.3 µM, […]",3.437%
CN1CCNC(Cc2ccc(-c3ccncc3)cc2)C1=O.Cl (centres undefined),Percent Effect,"30.3 µM, […]",-41.95%
Cc1c[nH]c(CN2CCC3(CCCN(Cc4ccc(F)c(F)c4)C3)C2)n1 (centres undefined),Percent Effect,"30 µM, 30.03 µM",12.03%
COc1ccc(-n2ccnc2-c2ccc(C(=O)O)s2)cc1CO,Percent Effect,"30 µM, 30.03 µM",-62.12%
COc1cc(CNC(=O)NCc2c(C)cc(C)[nH]c2=O)ccc1C,Percent Effect,"30 µM, 30.03 µM",17.33%
Cc1nc(NC(=O)C2CCCN(C(N)=O)C2)sc1-c1ccccc1 (centres undefined),Percent Effect,"30 µM, 30.03 µM",57.12%
CCS(=O)(=O)N1Cc2ccccc2CC1C(=O)OCc1cc(C)no1 (centres undefined),Percent Effect,"30 µM, 30.03 µM",-34.32%
Cc1cc(NC(=O)Nc2ccc3c(ccn3CCN(C)C)c2)n(C)n1,Percent Effect,"30.3 µM, […]",55.17%
Cc1cc(NC(C)c2nnn[nH]2)n2nc(C)c(C)c2n1 (centres undefined),Percent Effect,"30 µM, 30.03 µM",85.64%
O=C(O)C(F)(F)F.O=C(O)C(F)(F)F.c1cc(CN2CC[C@@H]3[C@@H](CO[C@H]3CN3CCOCC3)C2)cs1,Percent Effect,"30.3 µM, […]",-46.86%
Cc1c(C)n(Cc2ccccn2)c2nc3c(c(N)c12)CCCC3,Percent Effect,"30 µM, 30.03 µM",14.96%
CC(C)c1ncc(CN2CCC(CO)C2)cn1.O=C(O)CC(O)(CC(=O)O)C(=O)O (centres undefined),Percent Effect,"30.3 µM, […]",-24.24%
O=C(NCc1cccnc1)N1CCC2(CC(=O)N(c3ccsc3)C2)C1.O=C(O)C(F)(F)F (centres undefined),Percent Effect,"30.3 µM, […]",-73.27%
Cc1ccsc1-c1cccc(-c2ccn(CC3CCNC3)n2)c1 (centres undefined),Percent Effect,"30 µM, 30.03 µM",33.01%
N[C@@H]1CCC[C@@H](Oc2ccc(F)cc2Oc2ccccc2)[C@@H]1O,Percent Effect,"30.3 µM, […]",101.1%
Cc1noc(C)c1C(=O)N[C@@H]1CC[C@@H](Oc2ccccc2)[C@@H]1O,Percent Effect,"30.3 µM, […]",-4.467%
N[C@@H]1CCC[C@@H](Oc2ccc(F)cc2Oc2cccc(F)c2)[C@@H]1O,Percent Effect,"30.3 µM, […]",3.71%
Cc1ccc(Oc2cc(F)ccc2O[C@@H]2CCC[C@@H](N)[C@H]2O)cc1,Percent Effect,"30.3 µM, […]",100.7%
CN(C(=O)c1ccon1)[C@@H]1CCC[C@@H](Oc2ccccc2)[C@@H]1O,Percent Effect,"30.3 µM, […]",-27.68%
Cc1noc(C)c1C(=O)N[C@@H]1CCC[C@@H](Oc2ccccc2)[C@@H]1O,Percent Effect,"30.3 µM, […]",5.859%
CNCc1cc(F)ccc1Oc1ccc(F)cc1,Percent Effect,"30.3 µM, […]",-17.97%
Cc1cc(C)nc(N2CC[C@H](Oc3ccccc3F)[C@@H](O)CC2)n1,Percent Effect,"30.3 µM, […]",-2.702%
CN[C@@H]1CCC[C@@H](Oc2ccccc2Oc2ccc(C)cc2)[C@@H]1O,Percent Effect,"30.3 µM, […]",101%
Cc1ccc(N2CC[C@H]3O[C@@H](C(=O)N4CCCCO4)CC[C@H]32)nn1.O=C(O)C(F)(F)F,Percent Effect,"30.3 µM, […]",-38.73%
Cc1cc(C(=O)N2CCc3nnc(N)cc3C2)c(C)n1-c1ccccc1,Percent Effect,10 µM,-23.32%
same,Percent Effect,"30.3 µM, […]",-29.37%
Cc1ccoc1-c1nnc(CN2CCn3c(C)nnc3C2)o1,Percent Effect,10 µM,-13.57%
same,Percent Effect,"30.3 µM, […]",-3.504%
CN(C)c1cc(C2CCCN(S(=O)(=O)c3cn[nH]c3)C2)ccn1 (centres undefined),Percent Effect,"30.3 µM, […]",-2.52%
Cc1cccc(CNc2cc(C3CCCNC3)ccn2)n1.Cl (centres undefined),Percent Effect,"30.3 µM, […]",3.917%
CCC1CN(C)c2ccccc2CN1C(=O)Nc1ccccc1OC (centres undefined),Percent Effect,"30.3 µM, […]",42.13%
CC(c1cccnc1)N(C)Cc1cc(O)c2cc(F)ccc2n1 (centres undefined),Percent Effect,"30 µM, 30.03 µM",-16.14%
Br.Cn1cc(CN2CCC(c3cc(COc4cccc(Cl)c4)[nH]n3)C2)cn1 (centres undefined),Percent Effect,"30.3 µM, […]",49.27%
O=C(O)C(F)(F)F.O=C(c1ccoc1)N1C[C@@H]2OCCN(c3ncccn3)[C@@H]2C1,Percent Effect,"30.3 µM, […]",-8.279%
Cc1cccc2[nH]c(-c3cn(C4CCNCC4)nn3)nc12,Percent Effect,"30 µM, 30.03 µM",-21.72%
Cc1ccc2[nH]c(-c3cn(C4CCNCC4)nn3)nc2c1C,Percent Effect,"30 µM, 30.03 µM",-22.65%
Cc1c(C)c(C)c2[nH]c(-c3cn(C4CCNCC4)nn3)nc2c1C,Percent Effect,"30 µM, 30.03 µM",91.25%
